The results in this text go back to article PMC5913336, “True equilibrium measurement of transcription factor-DNA binding affinities using automated polarization microscopy”.

In this assay the target is Tll (Drosophila melanogaster, UniProt P18102 21-118). Kind of assay: FP; 33 mM phosphate pH 7.0, 90 mM NaCl, 0.01% Tween 20, 0.1 mM DTT, 0.5% agarose; room temperature. To be noted: tags: N-GST (pGEX-6P-1, kept); dsDNA, one strand shown.
Chain of Tll (P18102 21-118): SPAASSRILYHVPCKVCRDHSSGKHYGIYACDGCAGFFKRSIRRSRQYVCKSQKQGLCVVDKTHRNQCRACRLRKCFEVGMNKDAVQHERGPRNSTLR
For the sequence AGAAAGTCAAAT, the binding signal was 2.99 Kd / Kd of best base at the position.
Same read-out and setting: under AAAAAGTCAAAG stands 2.05 Kd / Kd of best base at the position; under AAAAAGTCAAGT, 3.05 Kd / Kd of best base at the position; under AAAAAGACAAAT, 36.4 Kd / Kd of best base at the position.
On the same count and under the same terms, under AAAAAGTCATAT stands 3.23 Kd / Kd of best base at the position.
AATAAGTCAAAT: the binding signal is 2.37 Kd / Kd of best base at the position.
As to AAAAAGCCAAAT, the binding signal is 7.08 Kd / Kd of best base at the position.
For the sequence AAAAAGTAAAAT, the binding signal was 18.6 Kd / Kd of best base at the position.
Still for that read-out and setting: under ACAAAGTCAAAT stands 3.41 Kd / Kd of best base at the position.
In the case of AAAAAGTCCAAT, the binding signal was 14.4 Kd / Kd of best base at the position.
On the same count and under the same terms, the same measure for AAAAACTCAAAT: 57.7 Kd / Kd of best base at the position; for AAAAAGTTAAAT: 2.32 Kd / Kd of best base at the position; for AAAAAGTCAATT: 1.96 Kd / Kd of best base at the position.
The same measure, in the same setting: the same measure for AAAAGGTCAAAT: 6.02 Kd / Kd of best base at the position; for AACAAGTCAAAT: 3.38 Kd / Kd of best base at the position.
Regarding AAAAAATCAAAT, the binding signal is 10.1 Kd / Kd of best base at the position.
Same read-out and setting: under GAAAAGTCAAAT stands 1.71 Kd / Kd of best base at the position; under ATAAAGTCAAAT, 2.33 Kd / Kd of best base at the position; under AAACAGTCAAAT, 11.1 Kd / Kd of best base at the position.
AAAAAGTCAAAT showed a Kd of about 4.1 nM.
Regarding AAAAATTCAAAT, the binding signal was 71.4 Kd / Kd of best base at the position.
Same read-out and setting: the same measure for AAGAAGTCAAAT: 1.73 Kd / Kd of best base at the position; for AAAAAGTGAAAT: 71.7 Kd / Kd of best base at the position; for CAAAAGTCAAAT: 2.71 Kd / Kd of best base at the position.
The same measure, in the same setting: under TAAAAGTCAAAT stands 2.03 Kd / Kd of best base at the position; under AAATAGTCAAAT, 12.4 Kd / Kd of best base at the position.
For the sequence AAAAAGTCAAAA, the binding signal is 1.57 Kd / Kd of best base at the position.
Consider AAAAAGTCAAAC, for which the binding signal is 1.05 Kd / Kd of best base at the position.
On the same count and under the same terms, under AAAAAGTCAGAT stands 4.13 Kd / Kd of best base at the position; under AAAATGTCAAAT, 15 Kd / Kd of best base at the position; under AAAAAGTCTAAT, 13.1 Kd / Kd of best base at the position.
On the same count and under the same terms, under AAAAAGTCAACT stands 2.61 Kd / Kd of best base at the position; under AAAAAGGCAAAT, 7.78 Kd / Kd of best base at the position.
Still for that read-out and setting: the same measure for AAAGAGTCAAAT: 3.96 Kd / Kd of best base at the position.
In the case of AAAAAGTCGAAT, the binding signal was 5.21 Kd / Kd of best base at the position.
Same read-out and setting: the same measure for AAAACGTCAAAT: 8.65 Kd / Kd of best base at the position; for AAAAAGTCACAT: 1.72 Kd / Kd of best base at the position.
